# Experimental data published in PubChem BioAssay (NCATS).
# Inconclusive results are not listed. Entries that show only a call come without a potency. The source made the active and inactive calls. Calls follow the shape of the dose curve; as a rule, active = well fitted inhibition curve with a large enough effect; inconclusive = small, poorly fitted or top-dose-only effect; inactive = flat fitted curve, though single readings scatter.
# Test system: HEK293T
# Assay: qHTS assay to identify novel small-molecules to repurpose for Merkel cell carcinoma treatment (AID 1296009); also: nearly all actives have a fitted effect of over 60% in size
# Settings: MCC and control cell lines, CellTiter-Glo viability, 72 h; series mostly up to 44.8 µM
# In short: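 Cells were treated for 72 hr at 37 degree celsius with compounds in 8- or 11-point dose response. Viability was read by CellTiter-Glo luminescence, normalized to no-cell (cytotoxicity) and DMSO controls.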
SMILES,Potency,outcome
C=CC1C(O[C@@H]2O[C@H](CO)[C@@H](O)[C@H](O)[C@H]2O)OC=C(C(=O)OC)C1CC(=O)O (some centres undefined),inactive,–
CC(C)(O)c1ccc2c(c1)C(O)CC1C(C)(C(=O)O)CCCC21C (centres undefined),inactive,–
CC(C)(O)C1CCC2(C)C3C(O)C4C(C13)C42CO (centres undefined),inactive,–
O=c1ccn(C2OC(CO)C(O)C2O)c(=O)[nH]1 (centres undefined),inactive,–
CCCC(N[C@@H](C)C(=O)N1[C@H](C(=O)O)C[C@@H]2CCCC[C@@H]21)C(=O)OCC (some centres undefined),inactive,–
CCC[C@@H]1C[C@@H](C(=O)N[C@@H]([C@H]2O[C@H](SC)[C@H](O)[C@@H](O)[C@@H]2O)[C@@H](C)O)N(C)C1,inactive,–
COc1cc([C@H]2OC[C@@H]3[C@@H](c4ccc(O[C@@H]5O[C@H](CO)[C@@H](O)[C@H](O)[C@H]5O)c(OC)c4)OC[C@]23O)ccc1O,inactive,–
O=C(OCc1cccc(O)c1O[C@@H]1O[C@H](CO)[C@@H](O)[C@H](O)[C@H]1O)C1(O)C(=O)C2C=CC1C1C=CC(=O)C(O)(C(=O)OCc3cccc(O)c3O[C@@H]3O[C@H](CO)[C@@H](O)[C@H](O)[C@H]3O)C21 (some centres undefined),–,inactive [at 9.27 µM]
COC(=O)CC[C@@H](C)[C@H]1CC[C@H]2[C@@H]3CC(=O)[C@H]4C[C@H](OC(C)=O)CC[C@]4(C)[C@H]3CC[C@]12C,inactive,–
FC(F)(F)c1cc(C(F)(F)F)c2ccc3nc(-c4nnco4)cn3c2n1,inactive,–
COc1c(C)c2c(c(O)c1C/C=C(\C)CC/C=C(\C)CCC(=O)O)C(=O)OC2,inactive,–
CC[C@@H](c1ccc(F)c(F)c1)n1c(C(=O)OC)c(-c2ccno2)[nH]c1=S,inactive,–
CC(C)=CCC/C(C)=C/CC/C(C)=C/CC[C@]1(C)CCc2cc(O)cc(C)c2O1,inactive,–
CC1=CC(=O)CC(C)(C)C1CCC(C)OC1OC(COC(=O)c2cc(O)c(O)c(O)c2)C(O)C(O)C1O (centres undefined),inactive,–
COc1ccc(/C=C/C(=O)O[C@H]2[C@@H]3C=CO[C@@H](O[C@@H]4O[C@H](CO)[C@@H](O)[C@H](O)[C@H]4O)[C@@H]3[C@@]3(CO)O[C@@H]23)cc1O,inactive,–
Cc1ncc([N+](=O)[O-])n1CC(O)CN1CCOCC1 (centres undefined),inactive,–
C=CC(C)(O)CC/C=C(/C)C(=O)OC1C(OC2OCC(OC3OC(CO)C(O)C(O)C3O)C(OC3OCC(O)C(OC4OC(C)C(O)C(O)C4O)C3O)C2O)COC(OC(=O)C23CCC(C)(C)CC2C2=CCC4C5(C)CCC(OC6OC(CO)C(OC7OC(CO)C(O)C(OC8OCC(O)C(O)C8O)C7O)C(O)C6O)C(C)(C)C5CCC4(C)C2(C)CC3O)C1O (centres undefined),–,inactive [at 4.96 µM]
O=C1C[C@@H](c2ccc(O)cc2)Oc2cc(O)ccc21,inactive,–
CC(C)CC(=O)n1cc(C(N)=O)c(=O)cc1C(O)c1ccccc1 (centres undefined),inactive,–
COc1cc([C@H]2OC[C@]3(OC(C)=O)[C@@H](c4ccc(O[C@@H]5O[C@H](CO)[C@@H](O)[C@H](O)[C@H]5O)c(OC)c4)OC[C@H]23)ccc1O,inactive,–
CC(C)=CCc1ccc(Oc2c(O)cc(C)cc2CO)c(C(=O)O)c1O,inactive,–
O=C(O)CCc1cccc(O[C@@H]2O[C@H](CO)[C@@H](O)[C@H](O)[C@H]2O)c1O,inactive,–
COC(=O)[C@@]1(O)C=CC[C@@H]2[C@@]3(C)C[C@@H](c4ccoc4)OC(=O)[C@H]3CC[C@]21C,inactive,–
CC(C)CC(=O)OC[C@H]1O[C@@](COC(=O)CC(C)C)(O[C@H]2O[C@H](CO)[C@@H](O)[C@H](O)[C@H]2O)[C@@H](OC(=O)CC(C)C)[C@@H]1OC(=O)CC(C)C,inactive,–
C=CC(C)(C)O[C@@H]1O[C@H](CO[C@@H]2OC[C@](O)(CO)[C@H]2O)[C@@H](O)[C@H](O)[C@H]1O,inactive,–
CCC(C)/C=C(C)/C=C/C1=CC2=C(Cl)C(=O)C(C)(OC(C)=O)C(=O)C2=CN1C1CCCCN(C(CCC(N)=O)C(=O)O)C1=O (centres undefined),inactive,–
CN[C@@H]1[C@@H](O)[C@@H](O[C@@H]2[C@@H](O)[C@H](O[C@H]3O[C@H](CN)[C@@H](O)[C@H](O)[C@H]3O)[C@@H](N)C[C@H]2NC(=O)[C@@H](O)CN)OC[C@]1(C)O,inactive,–
O=C(O)C[C@@H](NC(=O)c1cc(-c2ccc(-c3ccncc3)cc2)cs1)c1ccccc1,inactive,–
CC(CCC1(O)OC2CC3C4CCC5CC(O[C@@H]6O[C@H](CO)[C@@H](O)[C@H](O)[C@H]6O[C@@H]6OC[C@@H](O)[C@H](O)[C@H]6O)C(O)CC5(C)C4CCC3(C)C2C1C)CO[C@@H]1O[C@H](CO)[C@@H](O)[C@H](O)[C@H]1O (some centres undefined),–,inactive [at 9.27 µM]
